Measurements from PubChem BioAssay (NCI).
The panel holds about 83,000 compounds, 20% with a hit somewhere; the sample as a whole holds those more often.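 Results are percent growth after 48 hours of single-concentration exposure. 100 means growth as in untreated cells, lower positive values show inhibition; negative values down to -100 show cell death.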 Unmarked numbers belong to inactive results. Active and inactive are the calls of the source. How the source made its calls: active means growth percent below 10; inactive means the rest.

Legend:
Assay in all cases: NCI-60 one-dose screen, 48 h (100 = growth as untreated, 0 = no growth, -100 = all killed)
RPMI-8226 leukemia = details: 10 µM unless noted
OVCAR-8 ovarian = details: 10 µM unless noted
OVCAR-5 ovarian = details: 10 µM unless noted
OVCAR-4 ovarian = details: 10 µM unless noted
IGROV1 ovarian = details: 10 µM unless noted
OVCAR-3 ovarian = details: 10 µM unless noted
HS 578T breast = details: 10 µM unless noted
NCI/ADR-RES ovarian = details: 10 µM unless noted
T-47D breast = details: 10 µM unless noted
BT-549 breast = details: 10 µM unless noted
MDA-MB-435 melanoma = details: 10 µM unless noted
SW-620 colon = details: 10 µM unless noted
MCF7 breast = details: 10 µM
HCT-116 colon = details: 10 µM unless noted
HCC-2998 colon = details: 10 µM unless noted
KM12 colon = details: 10 µM unless noted

SMILES: O=C(Cn1cc(COc2ncnc3c2cnn3-c2ccccc2)nn1)Nc1ccccn1
- growth (RPMI-8226 leukemia): 84.4%
- growth (OVCAR-8 ovarian): 92.5%
- growth (OVCAR-5 ovarian): 93.7%
- growth (OVCAR-4 ovarian): 92.7%
- growth (IGROV1 ovarian): 95.4%
- growth (OVCAR-3 ovarian): 100%
- growth (HS 578T breast): 88.3%
- growth (NCI/ADR-RES ovarian): 91.5%
- growth (T-47D breast): 80.9%
- growth (BT-549 breast): 94%
- growth (MDA-MB-435 melanoma): 98%
- growth (SW-620 colon): 102%
- growth (MCF7 breast): 90.4%
- growth (HCT-116 colon): 98.2%
- growth (HCC-2998 colon): 120%
- growth (KM12 colon): 100%

SMILES: COc1ccc2oc(=O)cc(Cn3cc(Cn4cnc5c4c(=O)n(C)c(=O)n5C)nn3)c2c1
- growth (RPMI-8226 leukemia): 103%
- growth (OVCAR-8 ovarian): 106%
- growth (OVCAR-5 ovarian): 94%
- growth (OVCAR-4 ovarian): 103%
- growth (IGROV1 ovarian): 104%
- growth (OVCAR-3 ovarian): 110%
- growth (HS 578T breast): 97.8%
- growth (NCI/ADR-RES ovarian): 105%
- growth (T-47D breast): 94.1%
- growth (BT-549 breast): 105%
- growth (MDA-MB-435 melanoma): 108%
- growth (SW-620 colon): 105%
- growth (MCF7 breast): 92.1%
- growth (HCT-116 colon): 102%
- growth (HCC-2998 colon): 95.9%
- growth (KM12 colon): 105%

SMILES: O=C(c1nc2ccccc2[nH]1)C1[C@@H](c2cccc(O)c2)C2CC3CCCCC3N2[C@@]12C(=O)Nc1cc(Cl)ccc12 (some centres undefined)
- growth (RPMI-8226 leukemia): 4.43% (active)
- growth (OVCAR-8 ovarian): 52.5%
- growth (OVCAR-5 ovarian): 69.3%
- growth (OVCAR-4 ovarian): 34.4%
- growth (IGROV1 ovarian): 38.8%
- growth (OVCAR-3 ovarian): 42.5%
- growth (HS 578T breast): 57.1%
- growth (NCI/ADR-RES ovarian): 85.2%
- growth (T-47D breast): 34.3%
- growth (BT-549 breast): 62.5%
- growth (MDA-MB-435 melanoma): 29.3%
- growth (SW-620 colon): 39.3%
- growth (MCF7 breast): 18.9%
- growth (HCT-116 colon): 31.5%
- growth (HCC-2998 colon): 33.8%
- growth (KM12 colon): 34.9%

SMILES: COC(=O)c1c2c(c(C)[n+]([O-])c1C)C(=O)C=C(NCc1ccccc1)C2=O
- growth (RPMI-8226 leukemia): -0.203% (active)
- growth (OVCAR-8 ovarian): 4.33% (active)
- growth (OVCAR-5 ovarian): -63.3% (active)
- growth (OVCAR-4 ovarian): -95% (active)
- growth (IGROV1 ovarian): -56.6% (active)
- growth (OVCAR-3 ovarian): -35.4% (active)
- growth (HS 578T breast): -30.6% (active)
- growth (NCI/ADR-RES ovarian): -14% (active)
- growth (T-47D breast): -34.4% (active)
- growth (BT-549 breast): -67.5% (active)
- growth (MDA-MB-435 melanoma): -89.6% (active)
- growth (SW-620 colon): -27.9% (active)
- growth (MCF7 breast): -62.1% (active)
- growth (HCT-116 colon): -12.6% (active)
- growth (HCC-2998 colon): -34.5% (active)
- growth (KM12 colon): -10.5% (active)

SMILES: O=C(/C=C/c1ccc(C(F)(F)F)cc1)c1ccc(Nc2nc(NCCO)nc(Nc3ccc(Cl)cc3)n2)cc1
- growth (RPMI-8226 leukemia): 6.67% (active)
- growth (OVCAR-8 ovarian): 52.6%
- growth (OVCAR-5 ovarian): 97.3%
- growth (OVCAR-4 ovarian): 42.2%
- growth (IGROV1 ovarian): 83.5%
- growth (OVCAR-3 ovarian): 27.1%
- growth (HS 578T breast): 72.4%
- growth (NCI/ADR-RES ovarian): 78.7%
- growth (T-47D breast): 24.2%
- growth (BT-549 breast): 57.9%
- growth (MDA-MB-435 melanoma): 47.7%
- growth (SW-620 colon): 0.404% (active)
- growth (MCF7 breast): -43.1% (active)
- growth (HCT-116 colon): -85.6% (active)
- growth (HCC-2998 colon): -30.2% (active)
- growth (KM12 colon): -51.2% (active)

SMILES: O=C(c1nc2ccccc2[nH]1)C1C(c2ccc(F)cc2)C2CC3CCCCC3N2[C@@]12C(=O)Nc1ccc(Cl)cc12 (some centres undefined)
- growth (RPMI-8226 leukemia): 13.9%
- growth (OVCAR-8 ovarian): 61.2%
- growth (OVCAR-5 ovarian): 61.8%
- growth (OVCAR-4 ovarian): 31.5%
- growth (IGROV1 ovarian): 42.8%
- growth (OVCAR-3 ovarian): 50.1%
- growth (HS 578T breast): 69.2%
- growth (NCI/ADR-RES ovarian): 51%
- growth (T-47D breast): 37.4%
- growth (BT-549 breast): 77.4%
- growth (MDA-MB-435 melanoma): 42.4%
- growth (SW-620 colon): 41%
- growth (MCF7 breast): 21.4%
- growth (HCT-116 colon): 28%
- growth (HCC-2998 colon): 43%
- growth (KM12 colon): 43.9%

SMILES: Cc1ccc2sc3c(NCCCNCCO)nc4ccccc4c3c(=O)c2c1
- growth (RPMI-8226 leukemia): -16.5% (active)
- growth (OVCAR-8 ovarian): 22.4%
- growth (OVCAR-5 ovarian): 90.7%
- growth (OVCAR-4 ovarian): 60.4%
- growth (IGROV1 ovarian): 48.8%
- growth (OVCAR-3 ovarian): 26.6%
- growth (HS 578T breast): 44.2%
- growth (NCI/ADR-RES ovarian): 72.6%
- growth (T-47D breast): -39.5% (active)
- growth (BT-549 breast): 90.2%
- growth (MDA-MB-435 melanoma): -80% (active)
- growth (SW-620 colon): -78.2% (active)
- growth (MCF7 breast): -78.8% (active)
- growth (HCT-116 colon): -67% (active)
- growth (HCC-2998 colon): -75.5% (active)
- growth (KM12 colon): -50.4% (active)

SMILES: NCCCNc1nc2ccccc2c2c(=O)c3cc(F)ccc3sc12
- growth (RPMI-8226 leukemia): -2.73% (active)
- growth (OVCAR-8 ovarian): 2.1% (active)
- growth (OVCAR-5 ovarian): 26.8%
- growth (OVCAR-4 ovarian): 33%
- growth (IGROV1 ovarian): 20.1%
- growth (OVCAR-3 ovarian): -16.4% (active)
- growth (HS 578T breast): 34.6%
- growth (NCI/ADR-RES ovarian): 11.4%
- growth (T-47D breast): -39% (active)
- growth (BT-549 breast): 81.1%
- growth (MDA-MB-435 melanoma): -91% (active)
- growth (SW-620 colon): -83.5% (active)
- growth (MCF7 breast): -69.8% (active)
- growth (HCT-116 colon): -78.2% (active)
- growth (HCC-2998 colon): -68.8% (active)
- growth (KM12 colon): -73.7% (active)

SMILES: CNCCNc1nc2ccccc2c2c(=O)c3cc(OC)ccc3sc12
- growth (RPMI-8226 leukemia): -17.2% (active)
- growth (OVCAR-8 ovarian): 26.3%
- growth (OVCAR-5 ovarian): 70.8%
- growth (OVCAR-4 ovarian): 29.7%
- growth (IGROV1 ovarian): 42.8%
- growth (OVCAR-3 ovarian): -40.7% (active)
- growth (HS 578T breast): 56%
- growth (NCI/ADR-RES ovarian): 51.5%
- growth (T-47D breast): -33.6% (active)
- growth (BT-549 breast): 76.1%
- growth (MDA-MB-435 melanoma): -86.1% (active)
- growth (SW-620 colon): -78.3% (active)
- growth (MCF7 breast): -56.9% (active)
- growth (HCT-116 colon): -82.3% (active)
- growth (HCC-2998 colon): -68.7% (active)
- growth (KM12 colon): -75.7% (active)
